Measurements reported in PubChem BioAssay.
Active and inactive are the calls of the source.

Columns and labels:
[1] = tested on: Plasmodium falciparum Sir2 (PF13_0152, Sir2A); assay: pfSir2 binders on small-molecule microarrays, primary screen, biochemical, small-molecule microarray, 635 nm fluorescence (AID 1098); details: small-molecule microarray binding, fluorescence 635 nm; higher = more signal;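 further: score merges spot fluorescence intensity with its signal-to-noise ratio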
[2] = small-molecule microarray binders of probe aDKK1, primary screen, biochemical, biotinylated probe, 635/667 nm fluorescence (AID 1099); details: higher = more signal;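 further: score merges 667nm spot fluorescence with signal to noise across triplicate slides; reference of the scale not given here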
[3] = small-molecule microarray binders of probe aCHRDL2, primary screen, biochemical, biotinylated probe, 635/667 nm fluorescence (AID 1100); details: higher = more signal
[4] = splicing luciferase reporter signal modulators, primary screen, spliceosome inhibition project, cell-based, HEK293, splice +/- reporter (AID 1101); details: luminescence, 24 h, higher = more signal, called active from +8 up or from −8 down;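 further: HEK293 cells carrying a splicing-competent luciferase reporter gene; test concentration not given here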
[5] = target: Fibroblast growth factor 10 (Homo sapiens) (UniProt O15520); assay: FGF10 binders on small-molecule microarrays, primary screen, biochemical, small-molecule microarray, 635 nm fluorescence (AID 1102); details: FGF10 binding, fluorescence 635 nm, higher = more signal
[6] = tested on: glycogen synthase kinase-3 (GSK3A per assay name; protocol says GSK3B); assay: GSK3 binders on small-molecule microarrays, primary screen, biochemical, small-molecule microarray, 635 nm fluorescence, GSK3A (AID 1103); details: small-molecule microarray binding, fluorescence 635 nm; higher = more signal; further: the record names both GSK3A and GSK3B
[7] = target: Epidermal growth factor receptor (Homo sapiens) (UniProt P00533); assay: EGFR binders on small-molecule microarrays, primary screen, biochemical, small-molecule microarray, 635 nm fluorescence (AID 1104); details: EGFR binding, higher = more signal;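 further: score merges 667 nm emission intensity with spot signal to noise over triplicate slides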
[8] = target: Follistatin-related protein 3 (Homo sapiens) (UniProt O95633); assay: FSTL3 binders on small-molecule microarrays, primary screen, biochemical, small-molecule microarray, 635 nm fluorescence (AID 1105); details: FSTL3 binding, higher = more signal;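 further: score merges emission near 667 nm and signal to noise per printed spot across three slides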
[9] = target: Dickkopf-related protein 1 (Homo sapiens) (UniProt O94907); assay: DKK1 binders on small-molecule microarrays, primary screen, biochemical, small-molecule microarray, 635 nm fluorescence scan (AID 1106); details: DKK1 binding, higher = more signal;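 further: score merges emission near 667 nm with signal to noise over three replicate slides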
[10] = tested on: Inhibin beta A chain (activin A); assay: INHBA (activin A) binders on microarrays, primary screen, biochemical, small-molecule microarray, 635 nm fluorescence scan (AID 1107); details: small-molecule microarray binding, higher = more signal;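 further: mouse activin A protein probed at 4.33 µg/mL on printed slides; score merges bound-protein fluorescence near 667 nm with spot signal-to-noise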

Chain of Dickkopf-related protein 1 (Homo sapiens) (O94907 whole entry, looked up): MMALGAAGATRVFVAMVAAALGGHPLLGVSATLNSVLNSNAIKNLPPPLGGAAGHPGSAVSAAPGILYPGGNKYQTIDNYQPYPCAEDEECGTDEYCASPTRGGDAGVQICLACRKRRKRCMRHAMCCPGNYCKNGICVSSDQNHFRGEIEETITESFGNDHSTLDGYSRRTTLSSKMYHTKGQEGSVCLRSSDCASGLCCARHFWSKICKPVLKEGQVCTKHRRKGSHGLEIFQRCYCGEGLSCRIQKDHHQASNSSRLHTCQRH
Chain of Epidermal growth factor receptor (Homo sapiens) (P00533 whole entry, looked up): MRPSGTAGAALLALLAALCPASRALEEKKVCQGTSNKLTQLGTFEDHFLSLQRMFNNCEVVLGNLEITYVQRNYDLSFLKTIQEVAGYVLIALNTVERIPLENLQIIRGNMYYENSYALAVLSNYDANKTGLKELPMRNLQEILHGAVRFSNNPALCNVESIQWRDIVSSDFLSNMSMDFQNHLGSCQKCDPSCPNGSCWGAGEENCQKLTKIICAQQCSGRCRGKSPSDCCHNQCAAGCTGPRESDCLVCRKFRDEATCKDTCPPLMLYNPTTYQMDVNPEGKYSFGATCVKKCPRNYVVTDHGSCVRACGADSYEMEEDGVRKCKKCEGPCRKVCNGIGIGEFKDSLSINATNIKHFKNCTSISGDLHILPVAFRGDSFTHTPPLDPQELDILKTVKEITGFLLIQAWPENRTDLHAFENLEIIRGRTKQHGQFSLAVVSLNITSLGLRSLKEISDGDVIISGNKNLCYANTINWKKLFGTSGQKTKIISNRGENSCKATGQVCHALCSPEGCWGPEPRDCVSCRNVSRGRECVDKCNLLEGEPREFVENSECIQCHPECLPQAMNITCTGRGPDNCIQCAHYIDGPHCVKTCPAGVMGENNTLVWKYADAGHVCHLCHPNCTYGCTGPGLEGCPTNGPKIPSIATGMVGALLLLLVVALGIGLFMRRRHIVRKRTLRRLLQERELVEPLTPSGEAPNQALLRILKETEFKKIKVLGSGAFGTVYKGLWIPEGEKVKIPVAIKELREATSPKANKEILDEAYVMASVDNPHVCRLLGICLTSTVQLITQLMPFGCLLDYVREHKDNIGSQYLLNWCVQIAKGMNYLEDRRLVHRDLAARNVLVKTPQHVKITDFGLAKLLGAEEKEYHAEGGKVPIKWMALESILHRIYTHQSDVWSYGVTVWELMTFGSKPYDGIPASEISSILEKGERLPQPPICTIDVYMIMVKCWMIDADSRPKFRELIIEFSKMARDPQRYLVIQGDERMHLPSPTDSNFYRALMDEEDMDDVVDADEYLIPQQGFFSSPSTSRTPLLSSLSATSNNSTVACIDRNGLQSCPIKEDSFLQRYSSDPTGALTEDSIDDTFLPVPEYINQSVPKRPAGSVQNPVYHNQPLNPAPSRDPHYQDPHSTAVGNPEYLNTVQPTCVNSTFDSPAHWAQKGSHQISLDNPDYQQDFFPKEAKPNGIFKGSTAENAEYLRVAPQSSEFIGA
Chain of Follistatin-related protein 3 (Homo sapiens) (O95633 whole entry, looked up): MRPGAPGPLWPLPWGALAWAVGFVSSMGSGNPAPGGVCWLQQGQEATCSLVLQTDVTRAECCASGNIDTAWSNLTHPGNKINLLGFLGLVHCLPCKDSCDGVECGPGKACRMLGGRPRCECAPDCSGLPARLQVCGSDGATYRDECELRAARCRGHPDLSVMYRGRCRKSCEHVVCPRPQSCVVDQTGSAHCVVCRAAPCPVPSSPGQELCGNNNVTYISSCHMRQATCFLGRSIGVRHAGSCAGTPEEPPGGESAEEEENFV
Chain of Fibroblast growth factor 10 (Homo sapiens) (O15520 whole entry, looked up): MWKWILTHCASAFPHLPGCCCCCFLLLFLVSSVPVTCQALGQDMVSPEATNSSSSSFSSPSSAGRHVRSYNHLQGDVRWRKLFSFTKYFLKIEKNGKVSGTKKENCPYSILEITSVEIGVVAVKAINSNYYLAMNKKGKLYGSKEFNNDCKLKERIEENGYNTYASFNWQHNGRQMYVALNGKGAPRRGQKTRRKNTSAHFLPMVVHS

Row | SMILES | composite z-score [1] | composite z-score [2] | composite z-score [3] | z-score [4] | composite z-score [5] | composite z-score [6] | composite z-score [7] | composite z-score [8] | composite z-score [9] | composite z-score [10]
1 | CO[C@H]1COC(=O)CC=C[C@H](C)[C@H](OC)COC(=O)[C@@H](C)NC(=O)CC=C[C@@H]1C | 1.65 | -0.407 | -1.19 | -0.59 (inactive) | 0.777 | 0.507 | 0.383 | 1.36 | 1.56 | 1.64
2 | CCCNC(=O)OC[C@H]1O[C@H](CCON=C2C[C@@H](O)[C@@H](O)[C@@H]3[C@@H]4C(=O)N(CC)C(=O)[C@@H]4CC[C@@H]23)C=C[C@@H]1Oc1ccc(OC)cc1 | 0.874 | -0.04 | -0.39 | 0.264 (inactive) | 0.55 | 1.05 | 0.611 | 1.07 | 1.35 | 0.157
3 | COC(=O)[C@H](C)NC(=O)CCC1CC(OC(=O)NCc2ccc3c(c2)OCO3)CC2(CCCC(COC(=O)NCCc3ccc(Cl)cc3)O2)O1 (stereo not given in full) | 0.207 | -0.146 | -0.589 | -0.51 (inactive) | 0.382 | 0.591 | 0.351 | 0.762 | 1.87 | 0.219
4 | COc1ccc(O[C@H]2C=C[C@@H](c3ccccc3)O[C@@H]2CO)cc1 | 0.281 | -0.227 | -0.116 | -0.752 (inactive) | 0.194 | 0.207 | 0.731 | 0.318 | 0.485 | 0.622
5 | O=C1[C@H]2[C@H]3[C@H](O)[C@H](O)CC(=NO[C@@H]4O[C@H](CO)[C@@H](O)[C@H](O)[C@H]4O)[C@@H]3CC[C@H]2C(=O)N1c1cccc(Oc2ccccc2)c1 | 0.405 | -0.327 | -0.595 | 0.302 (inactive) | 0.659 | 0.736 | 0.778 | 0.711 | 0.701 | 0.374
6 | CO[C@@H]1C=CCC(=O)N[C@@H](C)C(=O)OC[C@@H](OC)[C@H](C)C=CCC(=O)OC[C@H]1C | 1.27 | -0.266 | -1.14 | 0.175 (inactive) | 0.656 | 0.808 | 1.07 | 1.53 | 1.35 | 1.77
7 | CC(C)[C@@H](OCc1ccccc1)[C@H](C)CON=C1[C@H]2CCn3c(=O)n(-c4ccccc4)c(=O)n3[C@H]2[C@H](O)[C@@H]2O[C@H]12 | 0.552 | -0.0364 | -0.562 | 3.43 (inactive) | 0.785 | 0.227 | 0.329 | 0.0089 | 1.24 | 0.236
8 | O=C1C=C[C@@H](O)[C@@H]2[C@@H]3C(=O)N(C4CCCCC4)C(=O)[C@@H]3CC[C@@H]12 | 0.252 | -0.0259 | -0.369 | 2.14 (inactive) | 1.07 | 0.708 | 0.378 | 0.797 | 0.844 | 0.234
9 | O=C(NCCC[N+]1=CC=NC1c1ccccc1)N1CCCc2nc(-c3ccc(Br)cc3)ccc21 (stereo not given) | 1.02 | -0.128 | -0.346 | -0.106 (inactive) | 0.0448 | 0.212 | 0.221 | -0.0767 | 0.42 | 0.435
10 | O=C1[C@H]2CCn3c(=O)n(Cc4cc5c(cc4Cl)OCO5)c(=O)n3[C@H]2[C@H](O)[C@@H]2O[C@H]12 | 0.652 | -0.374 | -0.604 | 0.726 (inactive) | -0.41 | -0.734 | 0.413 | -0.0989 | 0.552 | 0.73
11 | O=C1[C@H]2[C@H]3[C@H](O)[C@H](O)CC(=NOC[C@@H](O)COCc4ccco4)[C@@H]3CC[C@H]2C(=O)N1Cc1ccccc1 | -0.422 | -0.316 | -0.611 | -0.153 (inactive) | 0.146 | 1.34 | 0.603 | 1.51 | 0.833 | 1.34
12 | CC(CCN1CCc2nc(-c3ccccc3)c(-c3ccccc3)cc2C1)=NOC(C)CN1CCCc2nc(C)c(C)cc21 (stereo not given) | 0.934 | 0.196 | -0.218 | 1.12 (inactive) | 0.942 | 1.02 | 0.603 | 1.02 | 0.732 | 0.858
13 | COc1cccc([C@H]2Oc3ccc(OC)cc3C(=NOCC[C@@H]3C=C[C@H](OC(C)=O)[C@@H](COC(C)=O)O3)[C@@H]2O)c1 | 1.21 | 0.0266 | -0.153 | -0.019 (inactive) | 0.696 | 0.321 | 0.274 | 0.795 | 0.718 | 0.842
14 | CCOC(=O)[C@H](Cc1ccccc1)NC(=O)CCC1CC(OC(=O)NCc2ccc3c(c2)OCO3)CC2(CCCC(COC(=O)NCCc3ccc(Cl)cc3)O2)O1 (stereo not given in full) | 0.667 | -0.188 | -0.509 | -2.3 (inactive) | 0.471 | 1.27 | 0.549 | 0.69 | 0.531 | 0.0209
15 | CC(C)CON=C1C[C@@H](O)[C@@H](O)[C@@H]2[C@@H]3C(=O)N(Cc4ccccc4)C(=O)[C@@H]3CC[C@H]12 | 0.296 | -0.373 | -0.583 | -1.59 (inactive) | 0.415 | 0.314 | 0.553 | 0.538 | 0.373 | -0.204
16 | CC(CCN1CCCc2nc(C)c(C)cc21)=NO[C@H](C)c1cn([C@H](CO)Cc2ccccc2)nn1 | 0.721 | -0.319 | -0.395 | 0.407 (inactive) | 0.59 | 0.605 | 0.596 | 0.761 | 0.935 | 1.11
17 | O=C1C[C@H](c2ccccc2)[C@H](c2ccc(Br)cc2)O1 | -0.159 | 0.0628 | -0.939 | -0.823 (inactive) | 0.193 | -0.826 | 0.127 | -0.093 | 0.278 | 0.266
18 | O=C1C=C[C@@H](O)[C@@H]2[C@@H]3C(=O)N(Cc4ccc5c(c4)OCO5)C(=O)[C@@H]3CC[C@@H]12 | 0.382 | -0.0574 | -0.528 | -0.5 (inactive) | 0.515 | 0.719 | 0.523 | 0.579 | 0.615 | -0.513
19 | CCOC(=O)[C@H](Cc1ccccc1)NC(=O)CCC1CC(OC(=O)NCc2cccc3ccccc23)CC2(CCCC(COC(=O)NCCOc3ccccc3)O2)O1 (stereo not given in full) | 1.2 | -0.351 | -0.477 | -1.82 (inactive) | 0.441 | 0.974 | 0.575 | 0.579 | 0.504 | 0.011
20 | CC(=O)OC[C@H]1O[C@H](CC=NOCC[C@@H]2C=C[C@H](OC(C)=O)[C@@H](COC(C)=O)O2)C=C[C@@H]1OC(C)=O | 0.892 | 0.771 | -0.752 | 0.525 (inactive) | 1.08 | 0.93 | 0.914 | 0.716 | 0.864 | 0.103
21 | COC(=O)[C@H](C)NC(=O)CCC1CC(OC(=O)NCc2cccc3ccccc23)CC2(CCCC(COC(=O)NCCCN3CCCC3=O)O2)O1 (stereo not given in full) | 0.666 | -0.102 | -0.279 | -0.915 (inactive) | 0.92 | 1.17 | 0.929 | 0.91 | 0.77 | -0.503
22 | CC(=O)OC[C@H]1O[C@@H](ON=C(C)C)[C@H](OC(C)=O)[C@@H](OC(C)=O)[C@@H]1OC(C)=O | -0.745 | -0.191 | 0.46 | 0.851 (inactive) | -0.527 | -1.28 | -0.246 | -1.57 | -1.38 | -2.17
23 | CO[C@@H]1C=CCC(=O)N[C@@H](C)C(=O)OC[C@@H](NS(=O)(=O)c2ccc(C)cc2)[C@H](C)C=CCC(=O)OC[C@H]1C | -0.401 | -0.298 | -0.748 | -0.275 (inactive) | 0.238 | -0.0731 | 0.329 | 0.828 | 0.359 | 0.976
24 | COC(=O)[C@H](C)NC(=O)CCC1CC(OC(=O)NCCc2ccc(F)cc2)CC2(CCCC(COC(=O)NCCOc3ccccc3)O2)O1 (stereo not given in full) | 0.612 | -0.244 | -0.224 | 0.587 (inactive) | 0.762 | 1.01 | 0.538 | 0.781 | 0.652 | -0.455
25 | CCOC(=O)[C@H](Cc1ccccc1)NC(=O)CCC1CC(OC(=O)NCc2cccc3ccccc23)CC2(CCCC(COC(=O)NCCc3ccccc3OC)O2)O1 (stereo not given in full) | 0.405 | -0.0537 | -0.409 | 0.223 (inactive) | 0.791 | 0.583 | 0.454 | 1.07 | 0.331 | -0.251
26 | CC(CCN1CCc2nc(-c3ccccc3)c(-c3ccccc3)cc2C1)=NO[C@@H](C)c1cc(-c2c(C)cc(C)cc2C)no1 | 0.655 | -0.0029 | 0.77 | -1.56 (inactive) | -0.567 | -0.725 | -0.345 | -0.601 | -0.524 | 0.5
